# Compound activity: PubChem, several laboratories
# Rows were chosen to be rich in hits. Some 3.9% of all compounds tested hit in one or more screens of this group.
# BH1578 lux ind: inducers of Vibrio cholerae quorum light production without autoinducers; activation, % at 18.7 µM; 350,000 compounds, 0.16% hits; V. cholerae BH1578 lux reporter, luminescence, 6 h; in the data active = activation mostly above about 9.7%, no sharp cut-off
# FBA Mtb inh: Mtb fructose-bisphosphate aldolase inhibition | 360,000 compounds, 2.3% hits | inhibition, % at 1 µM | P9WQA3 | AID 588726 | purified M. tuberculosis FBA, fluorescence read-out; in the data active = inhibition above about 27%;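 also: 0% = vehicle and 100% = reference inhibitor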
# Target sequence (P9WQA3 whole entry, looked up): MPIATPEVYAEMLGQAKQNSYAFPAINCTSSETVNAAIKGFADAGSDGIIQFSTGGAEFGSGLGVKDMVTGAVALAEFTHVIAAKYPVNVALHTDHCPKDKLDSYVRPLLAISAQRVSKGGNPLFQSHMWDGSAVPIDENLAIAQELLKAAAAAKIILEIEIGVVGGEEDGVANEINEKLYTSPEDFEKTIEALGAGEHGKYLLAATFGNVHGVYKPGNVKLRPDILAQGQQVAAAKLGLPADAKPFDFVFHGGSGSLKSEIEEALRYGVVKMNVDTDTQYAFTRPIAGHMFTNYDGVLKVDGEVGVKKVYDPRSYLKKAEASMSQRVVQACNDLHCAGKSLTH
# PrPC TRFRET: cell surface PrPC inhibition, primary TR-FRET screen; P04156; TR-FRET read-out; inhibition, % at 13.8 µM; 370,000 compounds, 0.43% hits; AID 720596; in the data active = inhibition above about 24%; also: 0% = median of the test wells and 100% = reference compound wells
# GDH-TPI counter: GDH-TPI coupled enzyme inhibition counter-screen; GDH-TPI coupled enzyme counterscreen, NADH absorbance; inhibition, % at 4.8 µM; 360,000 compounds, 1.2% hits; in the data active = inhibition above about 30%;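 also: 0% = DMSO wells and 100% = wells lacking the enzyme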
# 3CLpro inhibitor: SARS-CoV 3CLpro protease inhibition; 290,000 compounds, 0.14% hits; P0C6X7; inhibition, % at 6 µM; recombinant SARS-CoV 3CLpro, quenched FRET peptide cleavage; in the data active = inhibition above about 12%
# * marks the source's active call; other numbers are inactive results; i = inactive; · = not tested or not shown; + = active, no number.
SMILES,BH1578 lux ind,FBA Mtb inh,PrPC TRFRET,GDH-TPI counter,3CLpro inhibitor
Cc1ccc(Cn2c(=N)c(C(=O)NCC3CCCO3)cc3c(=O)n4cccc(C)c4nc32)cc1 (stereo unspecified),1,+,-23,3,-7
CCN(Cc1ccccc1)c1ccc(/C=N/NS(=O)(=O)c2ccc(C)c([N+](=O)[O-])c2)cc1,0,-4,10,32*,-2
CN(C)S(=O)(=O)c1ccc2nc(NC(=O)c3cccs3)sc2c1,-12,10,1,30,4
COc1ccc(/C=N/Nc2nc(=O)[nH]nc2C)cc1[N+](=O)[O-],0,1,0,38*,5
CC(C)Oc1cccc(C(=O)NC(=S)Nc2ccc(N3CCN(C)CC3)cc2)c1,1,85*,4,5,6
Cn1cc(/C=C(\NC(=O)c2ccccc2)C(=O)NCCCn2ccnc2)c2ccccc21,-4,-2,-4,44*,·
O=C(NCCc1c[nH]c2ccccc12)c1ccc2[nH]c(=O)c(=O)[nH]c2c1,i,3,3,4,-4
Oc1ccc(/C=N/NC(=S)Nc2cccnc2)cc1O,0,-4,-4,34*,2
Fc1ccc(Cn2ccc(-c3cnc(-c4ccccc4)s3)n2)cc1,-2,142*,-7,12,1
COc1cccc(C2=NCCc3cc4c(cc32)OCO4)c1OC,0,-1,2,11,0
CC(C)n1[nH]c2ccccc2c1=O,·,17,0,·,·
O=C(N/N=C\C=C\c1ccc2c(c1)OCO2)C1COc2cc3ccccc3cc2O1 (stereo unspecified),-1,0,3,49*,-3
CCCCCCCCN1CCS(=O)(=O)N(Cc2ccc(OC)cc2)C(C(=O)OC)C1 (stereo unspecified),·,·,2,·,·
O=C1C(=O)N(Cc2cccnc2)C(c2cccc([N+](=O)[O-])c2)/C1=C(\O)c1ccc2c(c1)OCCO2 (stereo unspecified),2,-3,-3,20,4
COCCC(=O)N1CCC(Oc2ccc(C(=O)N3C[C@H]4CC[C@H]3C4)cc2)CC1,i,-1,7,3,5
CC1=C(/C=C/C(C)=C/C=C/C(C)=C/C(=O)Nc2ccc(O)cc2)C(C)(C)CCC1,0,-3,3,35*,·
CC(=O)N1CCN(CC(=O)Nc2cc(S(=O)(=O)N3CCOCC3)ccc2C)CC1,i,1,-5,4,1
Cc1c(C)c2ccc(OCC(=O)Nc3nccs3)cc2oc1=O,i,65*,3,17,-9
Cc1ccc(S(=O)(=O)N2C[C@H]3C(=O)C[C@@H](c4ccccc4)N(S(=O)(=O)c4ccccc4[N+](=O)[O-])[C@H]3C[C@H]2c2ccccc2)cc1,·,-2,-3,·,·
C=C1CCC2[C@](C)(CO[C@@H]3O[C@H](CO)[C@@H](O)[C@H](O)[C@H]3O)CCC[C@@]2(C)[C@@H]1CCC1=CCOC1=O (stereo partly specified),0,0,-1,4,·
Cc1nc(NS(=O)(=O)c2ccccc2)sc1C(=O)N/N=C/c1ccccc1,0,4,-8,47*,-1
Cc1ccc(-c2cc(-c3ccc(C)cc3)[n+](-c3ccc(C(=O)O)cc3)c(-c3ccc(C)cc3)c2)cc1,0,19,-14,24,·
Cc1oc2cc3oc(=O)c(CC(=O)N[C@H](C(=O)N[C@@H](C(=O)O)c4ccccc4)C(C)C)c(C)c3cc2c1C,0,9,7,23,2
O=C1SCCN1N=Cc1ccc([N+](=O)[O-])o1,i,0,-52,22,·
Cc1cc(C)c2c(N)c(C(=O)N3CCc4ccccc4C3)sc2n1,-1,-2,-12,-2,5
SMILES,BH1578 lux ind,FBA Mtb inh,PrPC TRFRET,GDH-TPI counter,3CLpro inhibitor
CC(C)COc1ccc(-c2csc(N3CCC(C(N)=O)CC3)n2)cc1,·,·,2,·,·
CCc1c(C)nc(N2CCN(c3ccc(Cl)cc3)CC2)[nH]c1=O,i,-1,8,-5,1
N#Cc1c(-c2ccccc2)nc(SCC(=O)N2c3ccccc3Sc3ccccc32)[nH]c1=O,0,2,19,13,3
Cc1ccc(CNS(=O)(=O)N(C)C)cc1,3,-3,4,6,3
COc1ccc(OC(=O)N2C/C(=C/c3ccccc3)C(=O)/C(=C\c3ccccc3)C2)cc1,·,0,2,20,·
COc1ccc(NC(=S)NC(=O)/C=C/c2ccc(F)cc2)cc1,i,1,3,3,-2
COc1ccc(C(=O)/C=C/Nc2cc(C)on2)c(OC)c1,-1,2,-14,40*,1
Cc1cccn2c(=O)c3cc(C(=O)NCc4cccnc4)c(=N)n(CC4CCCO4)c3nc12 (stereo unspecified),-1,+,-52,6,-2
N#Cc1nc(-c2ccco2)oc1N1CCCC1,0,189*,2,-3,0
COc1ccc(N/N=C(/C#N)S(=O)(=O)c2nsc(C)c2C#N)cc1,6,-3,7,38*,-8
COc1cccc(-n2ccnc2SCC(=O)NCc2ccccc2)c1,25*,1,2,7,3
Cc1nc2nc(Cc3ccccc3)[nH]n2c(=O)c1Cc1ccccc1,i,-2,1,0,-4
O=C(Nc1nc(-c2ccccn2)cs1)c1ccc(Cl)s1,0,4,15,36*,2
CCC(NC(=O)Cc1c(C)c2ccc(OC)c(C)c2oc1=O)C(=O)NC(Cc1ccc(Cl)cc1)C(=O)O (stereo unspecified),-1,143*,-2,20,-1
O=c1c2ccccc2[se]n1-c1ccccc1,0,-2,3,84*,1
COC(=O)C1=C(CS(=O)(=O)c2cc(OC)ccc2OC)NC(=O)NC1c1ccc(O)c(OC)c1 (stereo unspecified),0,1,6,-4,1
CCOc1ccc2[nH]c(C)cc(=O)c2c1,0,17,-3,19,-1
N#C/C(=C\c1c(Oc2ccccc2Cl)nc2ccccn2c1=O)C(=O)NC1CCS(=O)(=O)C1 (stereo unspecified),0,15,-7,3,-6
CC(C)(C(=O)N1CCC1(C)C(=O)NS(=O)(=O)c1cccc(Cl)c1)c1ccccc1 (stereo unspecified),i,-2,-2,1,·
Cc1ccc(/C=C/c2onc(C)c2S(=O)(=O)N2CCC(C(=O)N3CCCCC3)CC2)cc1,0,-1,2,20,-3
O=C(CC(c1ccc(F)cc1)c1ccco1)Nc1nccs1 (stereo unspecified),0,1,6,1,0
COCCCn1c(-c2ccco2)nc2ccccc2c1=O,i,0,-5,11,-2
Cc1cc(OCC(=O)O)c2c3c(c(=O)oc2c1)CCCC3,i,185*,-3,6,-1
Cc1cc(NC(=O)Cc2cn(C)c3ccccc23)ccc1Oc1cccnc1,·,·,5,·,·
O=C(c1ccccc1)c1ccc(O)cc1O,-1,2,1,52*,-7
SMILES,BH1578 lux ind,FBA Mtb inh,PrPC TRFRET,GDH-TPI counter,3CLpro inhibitor
COc1ccc(C)cc1S(=O)(=O)N1CCCC(C(=O)N2CCN(c3ccccc3F)CC2)C1 (stereo unspecified),i,1,2,-3,4
CC1(C(=O)NS(=O)(=O)c2ccccc2)CCN1C(=O)CCc1ccc(Cl)cc1Cl (stereo unspecified),-1,0,-7,-8,·
CC(C)Cn1c(-c2ccccc2)nc(=S)c2c1CCCC2,i,-1,7,34*,1
Cc1cc(C(=O)N/N=C/c2ccc([N+](=O)[O-])cc2)c2ccccc2n1,-1,-5,-3,51*,2
CCn1c(N)c(C(N)=O)sc1=S,·,-1,-9,12,-7
CC(OC(=O)/C(C#N)=C/c1ccco1)C(=O)N(C)c1ccccc1 (stereo unspecified),i,-5,0,32*,·
